Assay results: the supplement of paper PMC10849652
Of roughly 7,900 targets only a part is listed; those with a hit were picked by preference. About 0.6% of all pairs of compound and target were hits. Unmarked numbers belong to inactive results.

Columns and labels:
Assay in all cases: log2 fold change, soluble protein after heating vs DMSO (PISA); higher = thermal stabilisation; K562 cells, 10 uM, 30 min; active = over 0.2 and 3.5 SD of the protein, either way, in both replicates (recomputed)
bafetinib = compound: Cc1ccc(NC(=O)c2ccc(CN3CC[C@H](N(C)C)C3)c(C(F)(F)F)c2)cc1Nc1nccc(-c2cncnc2)n1 [bafetinib]
Summary of the method: (§1)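 For each measurement, 10 μM compound was applied for 30 min to K562 cells at 2×10^6 cells/mL. Aliquots were heated for 3 min across 48°C-58°C, pooled, and extracted in PBS with 0.5% NP-40 at 4°C; the supernatant after 21,000xg for 90 min was soluble protein. This was quantified by TMTpro 16plex LC-MS/MS with channel sums equalised, and thermal stability was reported relative to control samples from duplicates, on a log2 fold-change scale.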

[1] = compound: Cc1cccc(CC(=O)N2CCc3c2ccc(-c2cn(C)c4ncnc(N)c24)c3F)n1
Summary of the method: as §1

nilotinib = compound: Cc1cn(-c2cc(NC(=O)c3ccc(C)c(Nc4nccc(-c5cccnc5)n4)c3)cc(C(F)(F)F)c2)cn1 [nilotinib]
Summary of the method: as §1

[2] = compound: Cc1nc(Nc2n[nH]c3c2CN(C(=O)N[C@H](CN(C)C)c2ccccc2)C3(C)C)c2sccc2n1
Summary of the method: as §1

dasatinib = compound: Cc1nc(Nc2ncc(C(=O)Nc3c(C)cccc3Cl)s2)cc(N2CCN(CCO)CC2)n1 [dasatinib]
Summary of the method: as §1

[3] = compound: Cc1ncc(-c2ccnc(Nc3ccc(S(C)(=O)=O)cc3)n2)n1C(C)C
Summary of the method: as §1

[4] = compound: Cn1cc(-c2ccc3c(c2)CCN3C(=O)Cc2cccc(C(F)(F)F)c2)c2c(N)ncnc21
Summary of the method: as §1

[5] = compound: Cn1cc(-c2ccc3nnc(C(F)(F)c4ccc5ncccc5c4)n3n2)cn1
Summary of the method: as §1

tipifarnib = compound: Cn1cncc1[C@@](N)(c1ccc(Cl)cc1)c1ccc2c(c1)c(-c1cccc(Cl)c1)cc(=O)n2C [tipifarnib]
Summary of the method: as §1

mubritinib = compound: FC(F)(F)c1ccc(/C=C/c2nc(COc3ccc(CCCCn4ccnn4)cc3)co2)cc1 [mubritinib]
Summary of the method: as §1

UniProt P27105, sequence (P27105 whole entry, looked up): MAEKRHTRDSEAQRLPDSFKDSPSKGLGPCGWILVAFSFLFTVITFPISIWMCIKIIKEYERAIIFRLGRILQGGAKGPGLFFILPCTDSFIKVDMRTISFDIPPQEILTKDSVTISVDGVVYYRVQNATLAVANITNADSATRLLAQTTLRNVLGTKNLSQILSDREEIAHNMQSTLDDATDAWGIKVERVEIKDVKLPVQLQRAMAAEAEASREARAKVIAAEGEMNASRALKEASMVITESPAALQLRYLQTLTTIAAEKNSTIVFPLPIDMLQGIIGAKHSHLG
UniProt Q9NXE4, sequence (Q9NXE4 whole entry, looked up): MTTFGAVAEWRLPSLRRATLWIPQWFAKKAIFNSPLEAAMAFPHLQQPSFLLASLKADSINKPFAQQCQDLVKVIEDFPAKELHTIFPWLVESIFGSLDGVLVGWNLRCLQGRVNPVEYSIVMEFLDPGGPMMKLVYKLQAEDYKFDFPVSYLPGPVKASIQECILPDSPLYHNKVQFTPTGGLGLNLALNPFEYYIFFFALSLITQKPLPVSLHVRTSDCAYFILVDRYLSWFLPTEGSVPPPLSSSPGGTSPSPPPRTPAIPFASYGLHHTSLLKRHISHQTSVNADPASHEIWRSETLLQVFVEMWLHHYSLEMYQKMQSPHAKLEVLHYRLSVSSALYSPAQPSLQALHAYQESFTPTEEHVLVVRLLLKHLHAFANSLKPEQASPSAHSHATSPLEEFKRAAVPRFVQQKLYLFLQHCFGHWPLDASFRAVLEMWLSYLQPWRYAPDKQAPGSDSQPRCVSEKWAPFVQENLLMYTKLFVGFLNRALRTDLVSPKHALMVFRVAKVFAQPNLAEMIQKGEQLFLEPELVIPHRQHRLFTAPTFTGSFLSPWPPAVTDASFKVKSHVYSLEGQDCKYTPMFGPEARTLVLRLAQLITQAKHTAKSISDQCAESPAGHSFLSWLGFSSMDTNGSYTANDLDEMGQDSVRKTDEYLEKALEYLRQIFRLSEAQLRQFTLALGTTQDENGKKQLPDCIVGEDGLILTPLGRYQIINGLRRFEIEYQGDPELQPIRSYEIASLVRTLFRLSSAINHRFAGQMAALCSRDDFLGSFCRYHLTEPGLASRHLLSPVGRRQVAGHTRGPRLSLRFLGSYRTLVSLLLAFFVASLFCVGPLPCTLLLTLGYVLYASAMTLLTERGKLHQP
UniProt O43615, sequence (O43615 whole entry, looked up): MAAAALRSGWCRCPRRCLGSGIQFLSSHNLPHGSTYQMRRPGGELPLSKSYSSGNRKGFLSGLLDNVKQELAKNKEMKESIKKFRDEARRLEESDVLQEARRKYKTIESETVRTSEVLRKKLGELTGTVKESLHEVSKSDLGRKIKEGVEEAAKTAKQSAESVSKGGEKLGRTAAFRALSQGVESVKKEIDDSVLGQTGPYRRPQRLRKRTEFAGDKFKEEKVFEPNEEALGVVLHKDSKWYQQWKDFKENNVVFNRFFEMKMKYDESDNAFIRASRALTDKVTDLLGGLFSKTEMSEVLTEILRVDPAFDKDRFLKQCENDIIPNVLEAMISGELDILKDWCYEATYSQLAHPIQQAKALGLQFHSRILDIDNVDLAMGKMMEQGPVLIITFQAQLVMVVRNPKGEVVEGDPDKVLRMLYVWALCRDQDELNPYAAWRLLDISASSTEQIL
UniProt Q13596, sequence (Q13596 whole entry, looked up): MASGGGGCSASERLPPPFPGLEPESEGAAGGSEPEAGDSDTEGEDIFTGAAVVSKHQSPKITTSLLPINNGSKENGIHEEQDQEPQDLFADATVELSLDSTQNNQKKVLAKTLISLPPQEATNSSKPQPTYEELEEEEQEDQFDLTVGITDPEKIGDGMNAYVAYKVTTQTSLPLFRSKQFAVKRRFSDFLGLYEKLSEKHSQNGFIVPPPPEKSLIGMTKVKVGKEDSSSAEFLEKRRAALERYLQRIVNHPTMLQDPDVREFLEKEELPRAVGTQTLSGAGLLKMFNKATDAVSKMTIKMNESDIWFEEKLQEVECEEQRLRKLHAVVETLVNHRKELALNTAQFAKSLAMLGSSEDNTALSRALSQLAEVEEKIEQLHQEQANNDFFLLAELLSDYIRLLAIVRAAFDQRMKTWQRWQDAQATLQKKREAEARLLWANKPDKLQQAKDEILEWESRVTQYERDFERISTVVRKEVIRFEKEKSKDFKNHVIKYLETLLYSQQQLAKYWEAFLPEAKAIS
UniProt Q15005, sequence (Q15005 whole entry, looked up): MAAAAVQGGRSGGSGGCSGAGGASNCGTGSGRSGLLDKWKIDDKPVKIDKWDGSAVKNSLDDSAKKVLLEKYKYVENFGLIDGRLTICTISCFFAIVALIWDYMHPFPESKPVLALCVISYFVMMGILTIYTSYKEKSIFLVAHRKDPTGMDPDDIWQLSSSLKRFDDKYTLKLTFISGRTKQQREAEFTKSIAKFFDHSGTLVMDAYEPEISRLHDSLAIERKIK
UniProt Q96DI7, sequence (Q96DI7 whole entry, looked up): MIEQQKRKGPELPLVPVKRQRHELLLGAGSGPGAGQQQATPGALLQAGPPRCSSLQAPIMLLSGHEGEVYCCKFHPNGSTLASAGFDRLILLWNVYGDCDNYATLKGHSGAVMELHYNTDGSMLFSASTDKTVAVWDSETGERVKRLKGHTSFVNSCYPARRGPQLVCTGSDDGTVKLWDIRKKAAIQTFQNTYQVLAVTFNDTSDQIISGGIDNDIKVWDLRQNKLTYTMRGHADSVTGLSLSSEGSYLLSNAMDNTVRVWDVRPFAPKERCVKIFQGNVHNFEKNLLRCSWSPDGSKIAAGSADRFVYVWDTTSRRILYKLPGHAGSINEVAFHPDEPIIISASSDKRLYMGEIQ
UniProt P51571, sequence (P51571 whole entry, looked up): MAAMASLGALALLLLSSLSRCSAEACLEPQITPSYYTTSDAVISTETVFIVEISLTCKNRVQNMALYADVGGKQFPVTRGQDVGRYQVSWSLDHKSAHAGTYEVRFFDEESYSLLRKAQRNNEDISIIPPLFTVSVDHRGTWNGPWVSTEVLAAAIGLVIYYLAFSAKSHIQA
UniProt Q9Y6I9, sequence (Q9Y6I9 whole entry, looked up): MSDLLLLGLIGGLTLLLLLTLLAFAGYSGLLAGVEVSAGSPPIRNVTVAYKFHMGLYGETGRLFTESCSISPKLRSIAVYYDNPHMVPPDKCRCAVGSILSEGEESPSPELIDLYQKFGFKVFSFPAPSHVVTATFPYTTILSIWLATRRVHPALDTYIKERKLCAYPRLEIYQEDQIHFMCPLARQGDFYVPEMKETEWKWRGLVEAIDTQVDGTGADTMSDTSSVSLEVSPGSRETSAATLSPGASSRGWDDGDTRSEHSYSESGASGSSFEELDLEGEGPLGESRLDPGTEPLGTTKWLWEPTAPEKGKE
UniProt Q5VWP2, sequence (Q5VWP2 whole entry, looked up): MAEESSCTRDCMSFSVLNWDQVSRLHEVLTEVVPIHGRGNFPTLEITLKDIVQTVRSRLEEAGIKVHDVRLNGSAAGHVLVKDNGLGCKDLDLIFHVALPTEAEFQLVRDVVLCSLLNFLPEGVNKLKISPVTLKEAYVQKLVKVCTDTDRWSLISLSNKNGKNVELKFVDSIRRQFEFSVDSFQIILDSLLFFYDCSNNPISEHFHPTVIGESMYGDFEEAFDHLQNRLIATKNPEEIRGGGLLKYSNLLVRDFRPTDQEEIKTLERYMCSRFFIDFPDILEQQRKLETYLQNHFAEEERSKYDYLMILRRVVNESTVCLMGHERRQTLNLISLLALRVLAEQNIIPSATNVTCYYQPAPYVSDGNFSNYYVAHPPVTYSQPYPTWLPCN
UniProt Q08945, sequence (Q08945 whole entry, looked up): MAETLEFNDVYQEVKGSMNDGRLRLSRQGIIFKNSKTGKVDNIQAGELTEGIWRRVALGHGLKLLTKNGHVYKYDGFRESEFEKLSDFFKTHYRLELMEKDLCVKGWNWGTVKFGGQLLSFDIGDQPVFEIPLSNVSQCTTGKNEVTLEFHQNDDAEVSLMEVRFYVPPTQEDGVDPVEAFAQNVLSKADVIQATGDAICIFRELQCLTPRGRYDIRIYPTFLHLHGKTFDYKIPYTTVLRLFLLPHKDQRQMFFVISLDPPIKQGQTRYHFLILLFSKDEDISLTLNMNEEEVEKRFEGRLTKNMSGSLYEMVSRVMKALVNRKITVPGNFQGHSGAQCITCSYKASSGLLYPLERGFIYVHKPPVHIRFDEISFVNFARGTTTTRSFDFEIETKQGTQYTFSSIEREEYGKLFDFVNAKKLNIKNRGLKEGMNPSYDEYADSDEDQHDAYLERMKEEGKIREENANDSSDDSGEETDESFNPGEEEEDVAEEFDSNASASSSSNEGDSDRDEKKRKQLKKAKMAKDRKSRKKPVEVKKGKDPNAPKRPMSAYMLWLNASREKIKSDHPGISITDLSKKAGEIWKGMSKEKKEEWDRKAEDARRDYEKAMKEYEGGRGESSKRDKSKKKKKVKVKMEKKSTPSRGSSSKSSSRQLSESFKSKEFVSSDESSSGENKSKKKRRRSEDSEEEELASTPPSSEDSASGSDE
UniProt Q9NRS6, sequence (Q9NRS6 whole entry, looked up): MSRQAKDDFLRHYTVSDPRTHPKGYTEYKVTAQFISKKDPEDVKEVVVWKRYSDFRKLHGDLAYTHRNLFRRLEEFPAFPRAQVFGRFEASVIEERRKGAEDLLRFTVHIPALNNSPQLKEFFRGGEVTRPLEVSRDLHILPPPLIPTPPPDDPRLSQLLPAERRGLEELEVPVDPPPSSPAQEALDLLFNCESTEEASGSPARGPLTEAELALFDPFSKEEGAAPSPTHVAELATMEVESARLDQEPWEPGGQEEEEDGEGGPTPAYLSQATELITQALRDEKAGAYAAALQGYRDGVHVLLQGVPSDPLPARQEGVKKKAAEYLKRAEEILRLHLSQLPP
UniProt Q15527, sequence (Q15527 whole entry, looked up): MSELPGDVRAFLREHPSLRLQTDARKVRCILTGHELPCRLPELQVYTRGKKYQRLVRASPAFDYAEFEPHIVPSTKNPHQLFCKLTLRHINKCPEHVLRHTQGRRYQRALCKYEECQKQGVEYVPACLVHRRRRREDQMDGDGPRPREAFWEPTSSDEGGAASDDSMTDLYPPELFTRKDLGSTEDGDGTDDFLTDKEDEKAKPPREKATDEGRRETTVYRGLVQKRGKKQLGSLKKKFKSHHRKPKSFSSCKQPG

Target	log2 fold change (bafetinib)	log2 fold change [1]	log2 fold change (nilotinib)	log2 fold change [2]	log2 fold change (dasatinib)	log2 fold change [3]	log2 fold change [4]	log2 fold change [5]	log2 fold change (tipifarnib)	log2 fold change (mubritinib)
TBC1D24 (UniProt Q9ULP9)	-0.007	0.049	-0.069	-0.318 (active)	-0.15	-0.219	0.098	-0.045	-0.106	0.097
SNX1 (UniProt Q13596)	-0.149	0.146	-0.133	0	-0.191	-0.45 (active)	0.07	-0.028	-0.002	0.057
STXBP5 (UniProt Q5T5C0)	-0.032	0.017	0.003	-0.025	-0.06	-0.003	0.021	-0.026	-0.049	-0.021
TAOK1 (UniProt Q7L7X3)	-0.056	0.025	0.007	-0.023	-0.014	-0.03	0.043	-0.026	0.067	0.078
STEAP3 isoform 2 (UniProt Q658P3)	-0.044	0.058	-0.001	-0.061	-0.028	0.03	0.039	0.11	-0.085	-0.034
SMAD9 (UniProt O15198)	-0.102	-0.226	-0.113	0.004	-0.077	-0.114	0.058	0.015	-0.069	-0.067
SLC6A6 (UniProt P31641)	-0.001	-0.018	0.064	-0.015	-0.069	0.068	-0.011	-0.006	0.002	0.024
SRPRA (UniProt P08240)	0.143	0.138	0.066	0.04	-0.105	0.123	0.054	-0.037	-0.141	0.227 (active)
TEX264 (UniProt Q9Y6I9)	0.391	0.007	0.241	0.111	0.265	0.845 (active)	0.047	0.114	-0.006	0.047
SRCAP (UniProt Q6ZRS2)	-0.057	-0.001	0.072	0.152	-0.038	-0.007	-0.061	0.037	0.083	0.05
SNRNP40 (UniProt Q96DI7)	0.018	-0.023	0.054	0.166	0.1	0.119	-0.051	-0.021	0.038	0.006
SPCS2 (UniProt Q15005)	-0.057	0.003	0.014	-0.034	0	0	0.053	0.025	-0.035	0.037
SSR4 (UniProt P51571)	-0.011	-0.057	-0.001	0.021	-0.028	-0.005	0.067	0.026	-0.063	0.003
TENT5C (UniProt Q5VWP2)	-0.055	0.009	0.002	0.02	-0.122	0.005	-0.286	0.028	-0.02	0.014
SMPD4 isoform 4 (UniProt Q9NXE4)	-0.031	0.122	-0.1	-0.076	-0.037	0.025	0.098	0.04	-0.016	0.148
SLC27A2 (UniProt O14975)	0.044	0.005	0.179	-0.104	-0.106	0.025	0.054	0.073	0.187	-0.001
SORT1 (UniProt Q99523)	-0.494 (active)	-0.011	0.041	-0.023	0.02	-0.122	0.018	-0.026	0.076	0.045
STOM (UniProt P27105)	-0.01	0.043	0.039	-0.007	0.039	-0.03	-0.043	0.055	0.031	-0.008
SNX15 (UniProt Q9NRS6)	0.036	0.154	-0.064	-0.17	0.206	0.002	-0.046	0.086	0.067	-0.063
TBK1 (UniProt Q9UHD2)	-0.035	-0.024	-0.114	0.911 (active)	-0.096	0.012	0.055	-0.002	-0.103	-0.038
TM9SF2 (UniProt Q99805)	-0.056	0.008	0.025	-0.072	-0.013	0.041	0.023	0.036	0.009	-0.006
SPR (UniProt P35270)	-0.062	-0.102	-0.04	-0.012	0.467 (active)	-0.029	0.144	0.298	0.499 (active)	-0.083
SSX2 (UniProt Q16385)	-0.098	-0.011	0.003	-0.061	0.014	-0.042	-0.039	0.012	-0.015	-0.048
TIMM44 (UniProt O43615)	-0.355 (active)	0.045	-0.062	-0.066	-0.192	0.006	0.026	-0.002	-0.054	0.001
SSRP1 (UniProt Q08945)	0.007	0.015	-0.025	-0.175	-0.059	-0.075	0.03	-0.033	0	0.009
SURF2 (UniProt Q15527)	-0.103	0.039	0.054	-0.048	-0.02	0.082	-0.012	0.053	0.034	-0.013
SLC30A7 (UniProt Q8NEW0)	-0.169	-0.094	-0.16	0.052	0.04	0.003	0.048	-0.026	0.023	0.107
